Only some compounds are listed: those with a hit (about 17% of all), similar ones and a draw of the others.
DT40 TDP1 no CPT: qHTS for Inhibitors of human tyrosyl-DNA phosphodiesterase 1 (TDP1): qHTS in cells in absence of CPT; DT40 Tdp1-/- hTDP1 cells, no CPT, ATP luminescence, 48 h; Potency, µM (series often up to 46.2 µM), actives largely listed as inhibitors; hit rate 15% among 420,000; also: nearly all actives have a fitted effect of over 55% in size
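Chicken DT40 Tdp1-/- cells stably complemented with human TDP1 were seeded at 400 cells/well with DMSO in place of 20 nM camptothecin. After compound pinning, cells grew at least 48 hr at 37 °C; viability read by CellTiter-Glo luminescence.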
ClpP mod: qHTS Assay for Activators of ClpP; hit rate 1.9% among 340,000; AID 651965, 2013; Potency, µM (top dose mostly 57.5 µM); purified B. subtilis ClpP, FRET peptide cleavage, 20 min; ATP-dependent Clp protease proteolytic subunit (Bacillus subtilis (strain 168)), P80244; active = well fitted falling curve with a large enough effect; inconclusive = small, poorly fitted or top-dose-only effect; inactive = no such curve, though single readings can be large or run the other way; also: the source files actives as falling curves though it sought activators and does not explain the sign; nearly all actives have a fitted effect of over 65% in size
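FRET quenching reversal measured ClpP activation: 10 microg/mL B. subtilis ClpP at pH 8 with the FRET-FV decapeptide, read at 430 nm after 320 nm excitation. The 20-min minus 0-min signal was scaled between DMSO/no-enzyme wells and ADEP (5.8 microM final).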
TDP1 cell CPT: growth inhibition of DT40 Tdp1-/-;hTDP1 cells with camptothecin (screen for TDP1 inhibitors); chicken DT40 Tdp1-/-;hTDP1 cells + 20 nM CPT, ATP luminescence, 48 h; Potency, µM (top dose mostly 46.2 µM), most hits filed as inhibitors; hit rate 12% among 420,000; AID 686979; also: nearly all actives have a fitted effect of over 55% in size
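Cell growth measured by CellTiter-Glo luminescence after a minimum 48 h, 37 C compound exposure with 20 nM CPT in Tdp1-knockout DT40 cells stably expressing hTDP1, seeded 400/well; qHTS titration format.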
TDP1 inh: inhibitors of human tyrosyl-DNA phosphodiesterase TDP1 | Q9NUW8 | recombinant TDP1, AlphaScreen DNA substrate cleavage | Potency, µM (highest dose often 130 µM), usual class: inhibitors | hit rate 0.28% among 350,000 | AID 485290; also: nearly all actives have a fitted effect of over 40% in size
Target sequence (Q9NUW8 whole entry, looked up): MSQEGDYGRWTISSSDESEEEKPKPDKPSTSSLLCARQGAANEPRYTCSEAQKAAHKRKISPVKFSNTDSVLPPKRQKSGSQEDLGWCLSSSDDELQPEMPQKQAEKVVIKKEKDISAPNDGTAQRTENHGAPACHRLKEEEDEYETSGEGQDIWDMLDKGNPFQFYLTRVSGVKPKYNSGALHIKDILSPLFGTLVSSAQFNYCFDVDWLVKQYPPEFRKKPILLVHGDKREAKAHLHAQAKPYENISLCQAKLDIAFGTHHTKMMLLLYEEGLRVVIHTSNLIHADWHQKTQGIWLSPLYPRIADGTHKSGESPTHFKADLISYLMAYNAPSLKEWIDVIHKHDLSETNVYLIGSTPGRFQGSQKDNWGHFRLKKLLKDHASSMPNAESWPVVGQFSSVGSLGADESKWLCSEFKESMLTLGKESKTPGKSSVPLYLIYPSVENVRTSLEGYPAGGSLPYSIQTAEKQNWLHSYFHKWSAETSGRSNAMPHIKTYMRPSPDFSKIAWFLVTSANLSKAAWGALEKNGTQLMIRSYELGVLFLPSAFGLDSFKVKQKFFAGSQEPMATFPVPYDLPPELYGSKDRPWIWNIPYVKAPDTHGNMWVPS
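Recombinant E. coli-expressed Tdp1 (1 nM) preincubated with compound 15 min at RT, then 5'-biotin/3'-phosphotyrosine-FITC DNA substrate (15 nM) added for 5 min. AlphaScreen beads (10 ug/ml) added, 10 min RT; tyrosine-FITC cleavage read as signal loss.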
Hits are given with their value; . = inactive; ? = inconclusive; / = not tested or not shown; ! = repeats disagree; [ ] = dose if it differs, or a comment. Unless noted, calls follow the shape of the dose curve; as a rule, active = well fitted curve in the direction sought with a large enough effect; inconclusive = small, poorly fitted or top-dose-only effect, or another doubt; inactive = no such curve, though single readings can be large; an effect the other way counts as inactive or inconclusive.

SMILES | DT40 TDP1 no CPT | ClpP mod | TDP1 cell CPT | TDP1 inh
C/C(Cl)=C/Cc1c(C)[nH]c2c(ccc3ccccc32)c1=O | 23µM | . | ? | /
CCOC(=O)Cc1c(-c2cccc(Br)c2)nc2c3ccccc3ccn12 | 18.4µM | . | ? | /
Cc1cc(CN(C)C)c(O)c(C2(C)CCCCC2)c1 | ? | 22µM | . | .
COc1cccc(CN(c2ccccc2C(=O)O)S(=O)(=O)c2ccc(C)cc2)c1 | . | . | . | /
O=C(c1cc2ccccc2oc1=O)N(Cc1cccs1)Cc1cccs1 | 23µM | . | ? | .
Cc1ccc(C(=O)OCC(=O)Nc2sccc2C(N)=O)cc1NC(=O)c1ccco1 | 6.51µM | . | ? | .
COc1cccc(-c2cn3ncsc3n2)c1 | . | . | . | .
Cc1ccc2[nH]c(=O)c(CN(C(=O)c3cccs3)c3ccccc3)cc2c1 | 16µM | ? | ? | .
CCC(Sc1nc2n[nH]c(C)c2c(=N)n1-c1ccc(C)c(Cl)c1)C(=O)N1CCOCC1 (centres undefined) | ? | . | ? | .
O=C(CCN1C(=O)/C(=C/c2ccccc2F)SC1=S)NC1C=CS(=O)(=O)C1 (centres undefined) | ? | . | . | .
Clc1ccccc1CNc1ncnc2c1nc1n2CCCC1 | ? | ? | ? | .
CCCCOc1ccccc1C1C(C(=O)OC)=CN(CC)C=C1C(=O)OC | ? | 14µM | ? | ?
COc1ccc(C(C)=O)cc1COC(=O)C1CCN(C(=O)c2ccc(Cl)cc2)CC1 | . | . | . | .
COc1ccc(CNC(=O)Cc2nn(C)c(=O)c3ccccc23)cc1 | 7.3µM | . | 10µM | .
C=CCS(=O)(=O)c1nc2ccccc2s1 | 21µM | . | 16µM | .
COc1cc(CCCN2CCNC[C@@H]2c2ccccc2)cc(OC)c1OC | . | . | . | .
CCCCNC(=S)N(C)/N=C/c1ccc(OCc2ccc(C(=O)OC)cc2)c(OC)c1 | 14.6µM | . | ? | .
Cc1nn(CC(=O)O)c(C)c1Cl | ? | . | . | .
CCN(CC)S(=O)(=O)c1ccc(/C=C/C(=O)OCC(=O)NCc2cccs2)cc1 | ? | . | 20.6µM | .
CCOC(=O)c1c(Nc2ccc(C)c(C)c2)nnc(-c2ccccc2)c1-c1ccccc1 | 16.4µM | . | ? | /
Cc1ccccc1-n1ncc2c([N+](=O)[O-])cc([N+](=O)[O-])cc21 | 20.6µM | . | 25.9µM | .
Cc1ccc(Nc2nc3ccccc3c3nnc(C)n23)c(C)c1 | 8.2µM | . | 12µM | .
COC(=O)c1ccccc1S(=O)(=O)N1CCC(C(=O)OC(C)C(=O)N(C)Cc2ccccc2)CC1 (centres undefined) | ? | . | . | /
O=C(Nc1ccc2ncccc2c1)c1ccccc1Br | ? | . | . | /
CCOC(=O)c1nn(-c2ccc(F)cc2)c(-c2ccccc2)c1C(=O)c1ccccc1 | 16µM | . | ? | .
SMILES | DT40 TDP1 no CPT | ClpP mod | TDP1 cell CPT | TDP1 inh
COc1ccc(NC(=O)C2=CC(c3ccco3)=NS(=O)(=O)N2C)cc1OC | . | . | . | .
CCc1c(C)c2ccc(OCC(=O)OC)cc2oc1=O | . | 14µM | ? | .
CC(=O)Nc1c(C)nn(-c2ccccc2)c1N1CCC(C(=O)Nc2cccc(C(F)(F)F)c2)CC1 | ? | . | ? | .
CCCc1cc(=O)n2c(C(=O)Nc3ccc(OCC)cc3)c(C(=O)Nc3ccc(C)cc3)sc2n1 | ? | . | ? | .
CCOc1ccc(CC(=O)Nc2cccc(-c3nc4cccnc4s3)c2C)cc1 | . | . | . | .
Cc1cc(C)n(-c2nc(N(c3ccccc3)c3ccccc3)nc(-n3nc(C)cc3C)n2)n1 | 13µM | . | 18.4µM | .
COc1ccccc1C(=O)N/N=C(\C)c1ccc(NC(=O)C2CC2)cc1 | . | 28.2µM | . | .
COc1cccc(CNC(=O)C2(C)Oc3ccccc3NC2=O)c1 (centres undefined) | . | . | . | .
Cc1cccn2c(=O)c3cc(C#N)c(=O)n(-c4nnc(SCc5ccccc5F)s4)c3nc12 | 6.5µM | . | ? | .
CC1CCc2sc3ncnc(N4CCN(C)CC4)c3c2C1 (centres undefined) | ? | . | ? | /
CN1C(C(=O)NCc2cccc(Br)c2)CC2Cn3c(nc4cc5ccccc5cc43)C21 (centres undefined) | 20.6µM | . | ? | .
COc1ccc(OC)c(NC(=O)NNC(=O)COc2ccc(-c3ccccc3)cc2)c1 | . | . | . | .
CN(O)/C=C/C(=O)c1ccc(Br)cc1 | ? | / | 16.4µM | .
COc1ccc(NC(=O)C#Cc2ccccc2)cc1 | 10.3µM | . | 20.6µM | .
CCN(CC)CCCNC(=O)c1ccc(CS(=O)(=O)c2ccccc2OC)o1 | . | . | . | /
COc1cc(=O)n2c(c1C(=O)NC(C)c1ccco1)CCN(C(=O)c1cccc(C)c1C)CC2 (centres undefined) | . | / | 0.164µM | /
O=C(CCc1nc(-c2ccccc2Cl)no1)Nc1cccnc1 | ? | / | 20.6µM | .
CC1CCc2c(sc(NC(=O)c3cccs3)c2C(=O)O)C1 (centres undefined) | ? | . | ? | /
CCOC(=O)C1=CCN(S(=O)(=O)c2ccccc2)C1c1ccccc1 (centres undefined) | ? | . | ? | /
O=S(=O)(NC1=NCCCCC1)c1ccccc1Cl | . | . | . | .
C=CCc1c(NCCO)nc(C)[nH]c1=O | . | / | . | .
Cc1noc(C)c1-c1ccc2ncnc(NC(C)c3ccccc3)c2c1 (centres undefined) | / | / | / | .
Cc1nn(CC(=O)N2CCC(C)CC2)c(=O)c2cc3occc3n12 | . | . | . | .
COc1cc(F)c(S(=O)(=O)N2CCN(S(=O)(=O)c3ccco3)CC2)c(F)c1 | / | / | / | .
N#Cc1ccc(NC(=S)/N=C(\N)c2ccccc2)cc1 | ? | . | ? | /
O=C(COC(=O)Cc1c(F)cccc1Cl)NCc1ccc2c(c1)OCO2 | . | . | . | .
CC(NCCC(Cc1ccccc1)c1ccco1)c1ccccc1 (centres undefined) | ? | . | ? | /
CC(=O)Nc1ccc(S(=O)(=O)N(C)c2ccccc2)cc1 | . | . | . | .
COc1ccc(-n2c(N)c(C(=O)NCC3CCCO3)sc2=S)cc1 (centres undefined) | . | . | . | .

Compound activity (PubChem BioAssay)
